How the values were obtained:
Test in all cases: DAPPL (digital affinity profiling via proximity ligation, sequencing); 10 mM Tris-HCl pH 7.5, 50 mM NaCl, 1 mM DTT, 4% glycerol, room temperature, 30 min; GST-TFs on glutathione beads, 16-mer random dsDNA library, 0.1% formaldehyde crosslink after washing; high values mean tight binding
FLI1 = target: T1, FLI1 (Homo sapiens, UniProt Q01543 1-452); conditions: protein: recombinant; tags: N-terminal GST; dsDNA, one strand shown
T1 sequence: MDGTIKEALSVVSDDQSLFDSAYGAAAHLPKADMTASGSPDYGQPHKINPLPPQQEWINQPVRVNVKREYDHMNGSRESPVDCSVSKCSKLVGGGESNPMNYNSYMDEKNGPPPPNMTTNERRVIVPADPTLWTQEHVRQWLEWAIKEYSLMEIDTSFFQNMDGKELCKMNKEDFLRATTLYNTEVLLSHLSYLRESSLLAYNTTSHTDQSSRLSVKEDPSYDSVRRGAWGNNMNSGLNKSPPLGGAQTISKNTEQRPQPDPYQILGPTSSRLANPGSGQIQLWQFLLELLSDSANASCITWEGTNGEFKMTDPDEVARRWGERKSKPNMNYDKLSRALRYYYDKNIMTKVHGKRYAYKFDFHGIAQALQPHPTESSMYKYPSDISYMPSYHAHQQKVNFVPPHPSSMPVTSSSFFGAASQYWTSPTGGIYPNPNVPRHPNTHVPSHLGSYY
Method in brief: (§1)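 Human transcription factors fused to GST were expressed in yeast, captured on glutathione beads, given DNA barcodes and pooled with a GST-only negative control. Pools were incubated with 200 nmole of a 16-mer random double-stranded DNA library in Tris/NaCl/DTT/glycerol buffer at room temperature for 30 min. They were then washed, crosslinked with 0.1% formaldehyde, proximity-ligated (BsaI/T4 ligase, 1 h, 37 °C), PCR-amplified and sequenced on an Illumina NextSeq500. Binding signal is each 6-mer's read frequency for a factor divided by its frequency for the GST control.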

ELK1 = target: T2, ELK1 (Homo sapiens, UniProt P19419 1-428); conditions: protein: recombinant; tags: N-terminal GST; dsDNA, one strand shown
T2 sequence: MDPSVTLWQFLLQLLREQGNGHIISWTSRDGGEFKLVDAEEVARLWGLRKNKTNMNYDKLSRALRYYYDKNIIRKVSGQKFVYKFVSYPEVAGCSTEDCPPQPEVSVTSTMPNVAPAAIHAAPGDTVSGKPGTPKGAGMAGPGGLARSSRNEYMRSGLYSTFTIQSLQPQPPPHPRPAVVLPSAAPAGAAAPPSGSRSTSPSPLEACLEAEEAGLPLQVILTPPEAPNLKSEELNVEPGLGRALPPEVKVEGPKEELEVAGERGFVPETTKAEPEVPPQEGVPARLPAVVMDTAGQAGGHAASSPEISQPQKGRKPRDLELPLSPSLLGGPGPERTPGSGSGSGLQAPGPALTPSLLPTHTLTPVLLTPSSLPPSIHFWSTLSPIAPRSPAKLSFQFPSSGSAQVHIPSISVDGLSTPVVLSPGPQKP
Method in brief: as §1

GABPA = target: T3, GABPA (Homo sapiens, UniProt Q06546 1-454); conditions: protein: recombinant; tags: N-terminal GST; dsDNA, one strand shown
T3 sequence: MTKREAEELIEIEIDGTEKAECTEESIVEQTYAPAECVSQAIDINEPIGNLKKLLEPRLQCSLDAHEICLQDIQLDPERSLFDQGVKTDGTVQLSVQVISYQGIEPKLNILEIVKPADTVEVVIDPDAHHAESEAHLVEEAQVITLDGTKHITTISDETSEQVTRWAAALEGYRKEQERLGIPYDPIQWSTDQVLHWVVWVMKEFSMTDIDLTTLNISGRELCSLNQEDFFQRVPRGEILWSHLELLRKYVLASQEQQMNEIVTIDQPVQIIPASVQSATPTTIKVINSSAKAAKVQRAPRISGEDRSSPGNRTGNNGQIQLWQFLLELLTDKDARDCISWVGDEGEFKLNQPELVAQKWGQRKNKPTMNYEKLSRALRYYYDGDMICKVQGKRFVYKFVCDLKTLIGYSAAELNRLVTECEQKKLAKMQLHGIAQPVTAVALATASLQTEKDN
Method in brief: as §1

ERG = target: T4, ERG (Homo sapiens, UniProt P11308 1-479); conditions: protein: recombinant; tags: N-terminal GST; dsDNA, one strand shown
T4 sequence: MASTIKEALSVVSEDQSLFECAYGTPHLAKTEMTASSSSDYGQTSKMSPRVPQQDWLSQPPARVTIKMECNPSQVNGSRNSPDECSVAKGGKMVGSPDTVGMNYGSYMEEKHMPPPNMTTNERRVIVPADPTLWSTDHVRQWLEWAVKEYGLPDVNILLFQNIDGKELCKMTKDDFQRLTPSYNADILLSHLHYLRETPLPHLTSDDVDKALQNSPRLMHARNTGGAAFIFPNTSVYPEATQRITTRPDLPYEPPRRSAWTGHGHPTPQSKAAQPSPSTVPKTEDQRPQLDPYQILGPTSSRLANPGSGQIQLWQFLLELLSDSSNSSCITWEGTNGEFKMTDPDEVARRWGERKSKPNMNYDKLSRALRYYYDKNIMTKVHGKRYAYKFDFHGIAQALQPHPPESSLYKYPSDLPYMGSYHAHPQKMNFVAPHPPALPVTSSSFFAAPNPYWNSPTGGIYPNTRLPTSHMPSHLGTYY
Method in brief: as §1

ELF1 = ELF1 (Homo sapiens, UniProt P32519 1-619); conditions: protein: recombinant; tags: N-terminal GST; dsDNA, one strand shown
Sequence of ELF1 (P32519 whole entry): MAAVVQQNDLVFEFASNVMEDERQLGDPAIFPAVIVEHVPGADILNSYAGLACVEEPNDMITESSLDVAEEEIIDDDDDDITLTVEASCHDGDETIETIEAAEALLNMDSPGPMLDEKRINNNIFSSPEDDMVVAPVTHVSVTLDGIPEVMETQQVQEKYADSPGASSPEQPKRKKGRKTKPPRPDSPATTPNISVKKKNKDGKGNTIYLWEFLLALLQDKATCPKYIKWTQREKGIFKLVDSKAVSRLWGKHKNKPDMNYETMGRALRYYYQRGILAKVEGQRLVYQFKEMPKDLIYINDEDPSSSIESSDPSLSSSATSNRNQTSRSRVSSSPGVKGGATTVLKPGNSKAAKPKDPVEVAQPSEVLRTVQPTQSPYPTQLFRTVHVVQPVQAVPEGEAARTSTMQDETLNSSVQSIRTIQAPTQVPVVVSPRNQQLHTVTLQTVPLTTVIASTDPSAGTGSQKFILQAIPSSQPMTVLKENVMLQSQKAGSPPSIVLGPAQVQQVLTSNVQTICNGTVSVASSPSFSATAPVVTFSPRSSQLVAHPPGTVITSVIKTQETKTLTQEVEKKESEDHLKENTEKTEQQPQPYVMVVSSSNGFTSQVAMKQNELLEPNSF
Method in brief: as §1

EHF = target: T5, EHF (Homo sapiens, UniProt Q9NZC4 1-300); conditions: protein: recombinant; tags: N-terminal GST; dsDNA, one strand shown
T5 sequence: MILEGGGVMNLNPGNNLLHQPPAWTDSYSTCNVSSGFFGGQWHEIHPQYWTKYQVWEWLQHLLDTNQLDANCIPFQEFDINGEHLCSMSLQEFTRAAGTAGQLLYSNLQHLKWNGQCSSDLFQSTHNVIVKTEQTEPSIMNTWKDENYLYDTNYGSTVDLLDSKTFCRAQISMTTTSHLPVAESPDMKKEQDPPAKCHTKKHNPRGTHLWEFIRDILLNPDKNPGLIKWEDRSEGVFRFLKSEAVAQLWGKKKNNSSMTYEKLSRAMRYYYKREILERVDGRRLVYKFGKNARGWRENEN
Method in brief: as §1

SPI1 = SPI1 (Homo sapiens, UniProt P17947 1-270); conditions: protein: recombinant; tags: N-terminal GST; dsDNA, one strand shown
Method in brief: as §1

SPIB = SPIB (Homo sapiens, UniProt Q01892 1-262); conditions: protein: recombinant; tags: N-terminal GST; dsDNA, one strand shown
Sequence of SPIB (Q01892 whole entry): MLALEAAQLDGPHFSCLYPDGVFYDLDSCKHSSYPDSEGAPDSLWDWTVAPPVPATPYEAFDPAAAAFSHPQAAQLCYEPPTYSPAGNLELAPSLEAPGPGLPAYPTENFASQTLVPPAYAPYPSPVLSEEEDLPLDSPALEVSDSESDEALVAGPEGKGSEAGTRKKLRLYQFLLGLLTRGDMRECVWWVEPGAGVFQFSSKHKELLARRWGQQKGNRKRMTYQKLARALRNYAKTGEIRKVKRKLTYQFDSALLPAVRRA
Method in brief: as §1

ELK3 = target: T6, ELK3 (Homo sapiens, UniProt P41970 1-407); conditions: protein: recombinant; tags: N-terminal GST; dsDNA, one strand shown
T6 sequence: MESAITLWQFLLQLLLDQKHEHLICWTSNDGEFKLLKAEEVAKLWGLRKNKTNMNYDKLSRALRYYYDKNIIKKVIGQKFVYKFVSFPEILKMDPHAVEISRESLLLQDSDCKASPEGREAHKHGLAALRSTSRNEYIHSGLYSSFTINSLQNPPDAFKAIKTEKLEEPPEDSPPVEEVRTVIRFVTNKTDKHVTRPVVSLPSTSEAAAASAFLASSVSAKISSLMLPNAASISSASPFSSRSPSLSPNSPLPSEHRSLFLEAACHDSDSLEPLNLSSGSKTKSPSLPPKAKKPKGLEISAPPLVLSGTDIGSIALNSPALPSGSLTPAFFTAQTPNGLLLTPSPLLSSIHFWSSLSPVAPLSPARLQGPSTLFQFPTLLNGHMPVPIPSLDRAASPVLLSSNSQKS
Method in brief: as §1

FEV = target: T7, FEV (Homo sapiens, UniProt Q99581 1-238); conditions: protein: recombinant; tags: N-terminal GST; dsDNA, one strand shown
T7 sequence: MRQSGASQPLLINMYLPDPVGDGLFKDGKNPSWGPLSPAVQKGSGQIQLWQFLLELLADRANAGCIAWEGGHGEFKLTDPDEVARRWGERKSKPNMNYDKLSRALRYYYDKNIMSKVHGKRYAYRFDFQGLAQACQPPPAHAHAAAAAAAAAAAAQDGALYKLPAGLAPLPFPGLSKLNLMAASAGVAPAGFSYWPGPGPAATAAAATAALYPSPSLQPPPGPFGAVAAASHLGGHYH
Method in brief: as §1

ETV5 = ETV5 (Homo sapiens, UniProt P41161 1-510); conditions: protein: recombinant; tags: N-terminal GST; dsDNA, one strand shown
Sequence of ETV5 (P41161 whole entry): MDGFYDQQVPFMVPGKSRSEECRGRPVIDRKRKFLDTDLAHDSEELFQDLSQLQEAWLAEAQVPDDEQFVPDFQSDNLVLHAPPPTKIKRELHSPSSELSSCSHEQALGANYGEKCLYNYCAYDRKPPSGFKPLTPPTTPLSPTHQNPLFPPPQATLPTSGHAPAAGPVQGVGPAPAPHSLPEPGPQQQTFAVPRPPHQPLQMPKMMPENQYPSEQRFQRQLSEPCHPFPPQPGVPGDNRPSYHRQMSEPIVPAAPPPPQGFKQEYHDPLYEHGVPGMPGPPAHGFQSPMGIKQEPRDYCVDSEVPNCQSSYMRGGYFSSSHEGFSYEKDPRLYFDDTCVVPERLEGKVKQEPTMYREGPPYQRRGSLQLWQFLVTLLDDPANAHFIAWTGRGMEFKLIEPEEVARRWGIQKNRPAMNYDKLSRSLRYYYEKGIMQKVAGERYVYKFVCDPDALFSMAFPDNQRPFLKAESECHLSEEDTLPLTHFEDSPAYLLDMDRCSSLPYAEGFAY
Method in brief: as §1

HSF1 = HSF1 (Homo sapiens, UniProt Q00613 1-529); conditions: protein: recombinant; tags: N-terminal GST; chain copies: 3; dsDNA, one strand shown
Sequence of HSF1 (Q00613 whole entry): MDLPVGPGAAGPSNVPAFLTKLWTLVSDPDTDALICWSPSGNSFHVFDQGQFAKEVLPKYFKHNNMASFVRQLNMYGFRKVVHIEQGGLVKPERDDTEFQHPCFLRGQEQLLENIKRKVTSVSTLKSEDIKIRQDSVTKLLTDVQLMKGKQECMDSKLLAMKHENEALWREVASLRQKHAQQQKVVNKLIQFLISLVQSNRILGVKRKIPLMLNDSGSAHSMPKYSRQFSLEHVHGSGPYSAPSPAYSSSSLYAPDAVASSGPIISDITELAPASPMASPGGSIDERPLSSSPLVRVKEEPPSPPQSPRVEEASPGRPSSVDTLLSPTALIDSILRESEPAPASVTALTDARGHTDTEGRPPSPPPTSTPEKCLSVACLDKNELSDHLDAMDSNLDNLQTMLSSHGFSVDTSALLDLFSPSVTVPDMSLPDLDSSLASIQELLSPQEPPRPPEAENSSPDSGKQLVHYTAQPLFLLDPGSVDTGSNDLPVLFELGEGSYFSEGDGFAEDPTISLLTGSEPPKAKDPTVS
Method in brief: as §1

SPIC = target: T8, SPIC (Homo sapiens, UniProt Q8N5J4 1-248); conditions: protein: recombinant; tags: N-terminal GST; dsDNA, one strand shown
T8 sequence: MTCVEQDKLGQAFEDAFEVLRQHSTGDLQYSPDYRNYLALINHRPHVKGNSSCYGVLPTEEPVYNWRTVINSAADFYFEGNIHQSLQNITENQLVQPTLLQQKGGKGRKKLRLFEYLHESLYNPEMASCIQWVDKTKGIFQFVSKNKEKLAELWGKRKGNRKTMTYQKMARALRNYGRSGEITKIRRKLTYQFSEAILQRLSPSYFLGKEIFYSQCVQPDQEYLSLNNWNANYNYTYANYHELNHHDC
Method in brief: as §1

ELF4 = ELF4 (Homo sapiens, UniProt Q99607 1-663); conditions: protein: recombinant; tags: N-terminal GST; dsDNA, one strand shown
Sequence of ELF4 (Q99607 whole entry): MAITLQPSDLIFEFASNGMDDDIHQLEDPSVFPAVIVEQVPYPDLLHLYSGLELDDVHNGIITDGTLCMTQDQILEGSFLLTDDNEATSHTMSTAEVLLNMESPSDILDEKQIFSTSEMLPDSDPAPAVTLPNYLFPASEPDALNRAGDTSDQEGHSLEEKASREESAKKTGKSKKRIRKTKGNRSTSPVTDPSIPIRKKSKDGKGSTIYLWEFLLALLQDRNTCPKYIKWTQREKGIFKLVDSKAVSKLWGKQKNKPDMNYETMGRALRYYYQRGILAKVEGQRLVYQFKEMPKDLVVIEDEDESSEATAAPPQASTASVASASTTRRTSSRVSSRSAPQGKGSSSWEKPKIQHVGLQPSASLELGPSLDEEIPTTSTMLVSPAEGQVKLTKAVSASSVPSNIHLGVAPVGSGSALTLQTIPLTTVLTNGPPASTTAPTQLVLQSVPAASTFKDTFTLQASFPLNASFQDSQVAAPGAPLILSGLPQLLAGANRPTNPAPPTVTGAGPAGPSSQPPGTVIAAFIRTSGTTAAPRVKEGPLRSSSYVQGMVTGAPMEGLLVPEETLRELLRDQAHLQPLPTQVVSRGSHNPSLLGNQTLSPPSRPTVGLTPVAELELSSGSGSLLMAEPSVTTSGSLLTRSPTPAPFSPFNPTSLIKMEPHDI
Method in brief: as §1

ELK4 = target: T9, ELK4 (Homo sapiens, UniProt P28324-2 1-405); conditions: protein: recombinant; tags: N-terminal GST; dsDNA, one strand shown
T9 sequence: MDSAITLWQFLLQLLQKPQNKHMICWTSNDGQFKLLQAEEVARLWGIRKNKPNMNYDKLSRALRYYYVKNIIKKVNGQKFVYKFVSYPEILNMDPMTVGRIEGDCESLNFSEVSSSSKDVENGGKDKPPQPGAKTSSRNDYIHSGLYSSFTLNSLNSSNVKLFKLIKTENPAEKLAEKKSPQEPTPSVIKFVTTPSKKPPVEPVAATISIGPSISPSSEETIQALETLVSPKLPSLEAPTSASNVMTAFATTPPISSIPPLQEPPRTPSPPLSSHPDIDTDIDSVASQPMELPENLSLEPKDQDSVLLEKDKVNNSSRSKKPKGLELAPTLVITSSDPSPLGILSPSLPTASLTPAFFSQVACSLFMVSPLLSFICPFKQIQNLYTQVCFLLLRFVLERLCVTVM
Method in brief: as §1

ETV2 = target: T10, ETV2 (Homo sapiens, UniProt O00321 1-342); conditions: protein: recombinant; tags: N-terminal GST; dsDNA, one strand shown
T10 sequence: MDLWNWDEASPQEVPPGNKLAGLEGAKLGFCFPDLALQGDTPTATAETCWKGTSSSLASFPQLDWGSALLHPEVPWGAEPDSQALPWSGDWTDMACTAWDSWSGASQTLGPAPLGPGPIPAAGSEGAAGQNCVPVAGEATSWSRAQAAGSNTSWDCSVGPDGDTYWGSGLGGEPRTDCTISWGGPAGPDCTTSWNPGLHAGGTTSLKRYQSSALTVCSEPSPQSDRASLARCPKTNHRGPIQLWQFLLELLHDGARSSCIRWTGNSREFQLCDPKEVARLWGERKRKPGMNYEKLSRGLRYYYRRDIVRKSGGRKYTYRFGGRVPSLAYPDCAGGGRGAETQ
Method in brief: as §1

ELF3 = target: T11, ELF3 (Homo sapiens, UniProt P78545 1-371); conditions: protein: recombinant; tags: N-terminal GST; dsDNA, one strand shown
T11 sequence: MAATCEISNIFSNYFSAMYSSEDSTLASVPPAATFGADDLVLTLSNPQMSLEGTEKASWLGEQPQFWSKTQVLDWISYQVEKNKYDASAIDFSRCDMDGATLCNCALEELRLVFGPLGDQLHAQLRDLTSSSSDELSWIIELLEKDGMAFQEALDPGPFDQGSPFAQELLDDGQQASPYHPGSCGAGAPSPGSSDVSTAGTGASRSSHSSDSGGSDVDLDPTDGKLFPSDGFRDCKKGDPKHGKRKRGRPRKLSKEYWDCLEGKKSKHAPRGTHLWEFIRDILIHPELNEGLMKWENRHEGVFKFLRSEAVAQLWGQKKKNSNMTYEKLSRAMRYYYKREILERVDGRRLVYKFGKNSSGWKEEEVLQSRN
Method in brief: as §1

CRX = CRX (Homo sapiens, UniProt O43186 1-299); conditions: protein: recombinant; tags: N-terminal GST; dsDNA, one strand shown
Sequence of CRX (O43186 whole entry): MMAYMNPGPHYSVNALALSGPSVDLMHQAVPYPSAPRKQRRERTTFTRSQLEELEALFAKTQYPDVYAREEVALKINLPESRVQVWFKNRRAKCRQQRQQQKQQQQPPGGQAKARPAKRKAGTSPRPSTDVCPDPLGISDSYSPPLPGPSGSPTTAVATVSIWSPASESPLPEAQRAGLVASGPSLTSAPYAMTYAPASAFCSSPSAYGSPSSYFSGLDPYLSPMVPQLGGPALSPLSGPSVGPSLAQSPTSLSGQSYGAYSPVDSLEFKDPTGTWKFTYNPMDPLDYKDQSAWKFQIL
Method in brief: as §1

ETV1 = ETV1 (Homo sapiens, UniProt P50549 1-477); conditions: protein: recombinant; tags: N-terminal GST; dsDNA, one strand shown
Sequence of ETV1 (P50549 whole entry): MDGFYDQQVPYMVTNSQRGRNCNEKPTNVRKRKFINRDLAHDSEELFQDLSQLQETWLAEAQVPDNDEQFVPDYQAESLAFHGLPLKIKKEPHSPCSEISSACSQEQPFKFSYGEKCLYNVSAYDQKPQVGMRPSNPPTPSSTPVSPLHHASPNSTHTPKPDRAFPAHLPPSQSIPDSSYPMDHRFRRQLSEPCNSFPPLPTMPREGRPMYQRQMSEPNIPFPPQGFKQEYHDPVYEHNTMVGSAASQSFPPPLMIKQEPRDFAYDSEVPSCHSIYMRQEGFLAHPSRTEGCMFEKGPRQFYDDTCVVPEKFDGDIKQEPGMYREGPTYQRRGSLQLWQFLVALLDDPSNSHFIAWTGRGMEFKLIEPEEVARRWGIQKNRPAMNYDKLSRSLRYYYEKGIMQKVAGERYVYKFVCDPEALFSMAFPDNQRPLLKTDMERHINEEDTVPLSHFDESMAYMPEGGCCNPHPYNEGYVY
Method in brief: as §1

Sequence: ATTCGC
- binding signal (FLI1): 1.18 fold enrichment (6-mer frequency, TF over GST control)
- binding signal (ELK1): 1.15 fold enrichment (6-mer frequency, TF over GST control)
- binding signal (GABPA): 1.25 fold enrichment (6-mer frequency, TF over GST control)
- binding signal (ERG): 1.25 fold enrichment (6-mer frequency, TF over GST control)
- binding signal (ELF1): 1.15 fold enrichment (6-mer frequency, TF over GST control)
- binding signal (EHF): 1.18 fold enrichment (6-mer frequency, TF over GST control)
- binding signal (SPI1): 1.21 fold enrichment (6-mer frequency, TF over GST control)
- binding signal (SPIB): 1.33 fold enrichment (6-mer frequency, TF over GST control)
- binding signal (ELK3): 1.06 fold enrichment (6-mer frequency, TF over GST control)
- binding signal (FEV): 1.24 fold enrichment (6-mer frequency, TF over GST control)
- binding signal (ETV5): 1.13 fold enrichment (6-mer frequency, TF over GST control)
- binding signal (HSF1): 1.47 fold enrichment (6-mer frequency, TF over GST control)
- binding signal (SPIC): 1.39 fold enrichment (6-mer frequency, TF over GST control)
- binding signal (ELF4): 1.11 fold enrichment (6-mer frequency, TF over GST control)
- binding signal (ELK4): 1.1 fold enrichment (6-mer frequency, TF over GST control)
- binding signal (ETV2): 1.29 fold enrichment (6-mer frequency, TF over GST control)
- binding signal (ELF3): 1.27 fold enrichment (6-mer frequency, TF over GST control)
- binding signal (CRX): 1.26 fold enrichment (6-mer frequency, TF over GST control)
- binding signal (ETV1): 1.11 fold enrichment (6-mer frequency, TF over GST control)

Source: publication PMC7862700, “An all-to-all approach to the identification of sequence-specific readers for epigenetic DNA modifications on cytosine”
